Shown is part of a subset that was picked to be rich in hits.
Pf Dd2 inh: Plasmodium falciparum Dd2 growth inhibition. 120,000 tested, 4.3% active. P. falciparum Dd2 growth, SYBR Green, 72 h. AID 1347417. Potency, µM (highest dose often 28.9 µM), actives largely listed as inhibitors; active means well fitted inhibition curve with a large enough effect; further: nearly all actives have a fitted effect of over 65% in size
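Readout: SYBR Green fluorescence, 485 nm excitation, 535 nm emission, after ~16 h lysis at 37C. Before that, Dd2-infected red cells (2.5% hematocrit) grew 72 h with compound, 29 uM top final concentration.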
Each line names hits and unclear results; the compound was inactive in the other large screens; ! = a repeat was not active.

COC(=O)CC[C@H]1CNC(=O)[C@@H]2[C@@H](CCN2S(C)(=O)=O)N1C	none
Cc1ccccc1Cn1cc(-c2ccncc2)cc1C(=O)N(C)Cc1ccco1	Pf Dd2 inh 3.5µM
O=C(NCC(c1cccnc1)N1CCN(Cc2ccccc2)CC1)C(=O)Nc1cccc(Cl)c1 (stereo not given)	Pf Dd2 inh 4µM
COCCOCC(=O)N1CCC(N2C(=O)C(OCC3CC3)C23CCOCC3)CC1 (stereo not given)	none
COc1ccc(N2CC(C(=O)N3CCC(C(=O)N4CCCC4)C3)NC2=O)cc1 (stereo not given)	none
COc1ccc(CN2C[C@H]3CN(Cc4cccc(OC(F)(F)F)c4)CCN3C2=O)cc1	none
COc1cccc(C(=O)N2C(C(=O)NCC(C)C)COC23CCN(C(=O)c2ccccc2F)CC3)c1 (stereo not given)	none
CC1(C(=O)Nc2ccc(F)cc2)CN(Cc2ccccc2)Cc2ccc(N3CCOCC3)nc21 (stereo not given)	Pf Dd2 inh 6.3µM
COc1ccc(-c2cc3c(c(OC)c2)OCCNC3)nn1	none
Cc1cc(C(F)(F)F)nn1CC(=O)N1CCCCCCN(C)C(=O)[C@@H]2CCC[C@@H]21	none
O=C(CSc1nc2c([nH]c3ccccc32)c(=O)n1-c1ccccc1F)Nc1ccccc1C(F)(F)F	Pf Dd2 inh 10µM
Cc1nccn1Cc1nnc(C2CCN(C(=O)c3cnccn3)CC2)n1C	none
COc1ccc(C)cc1NC(=O)C1CCN(C(=O)N2CC3CC(C2)[C@H]2CCCC(=O)N2C3)CC1 (stereo not given in full)	none
O=C1CC(c2ccccc2)N(S(=O)(=O)c2cccc(F)c2)CCCCCCN1 (stereo not given)	none
COc1ccc(-n2nc(C3CCN(Cc4ccc(C)cc4)CC3)[nH]c2=O)cc1	Pf Dd2 inh 13µM!
CCCNC(=O)C(NC(=O)c1ccc(OC)cc1)C1CCN(C(=O)c2cccc(F)c2)CC1 (stereo not given)	none
CCOc1ccc(-c2nonc2NC(=O)c2ccco2)cc1OCC	Pf Dd2 inh 2.5µM
O=C1Nc2ccccc2CC12CCN(Cc1ccsc1)CC2	Pf Dd2 inh 11µM
COc1cccc(OCc2nc(C(=O)N3CC4C[C@@H]5CC3C[C@H](C4)C5)co2)c1	Pf Dd2 inh 10µM
O=C(Cn1cccc1-c1nc(-c2ccccc2)no1)NCc1ccc(F)cc1Cl	none
Cc1cc(C)c(Cn2c(C3CC(=O)N(c4ccc(F)cc4)C3)nc3ccccc32)c(C)c1 (stereo not given)	none
CS(=O)(=O)N1C[C@H]2CCN(Cc3c(F)cccc3Cl)C[C@H]21	none
Cc1c(CC(=O)NCC2CC2)c2c(n1Cc1ccccc1F)CCCC2=O	none
C=CCc1ccccc1OCCN(C)Cc1cnc2ccccc2n1	none
CC(Oc1ccc(F)cc1F)C(=O)N1CCC2(CC1)CC(=O)N(C)C2 (stereo not given)	none
CN(Cc1ccc(-c2ccccc2)cc1)C(=O)Nc1ccccc1	none
CC(C)(C)OC(=O)N1CCC(c2c(C(=O)N3CCN(C4CCCCC4)CC3)cnn2-c2cccc(Cl)c2)CC1	Pf Dd2 inh 10µM
CC(C)N1CCN(C(=O)CCC[C@@H]2[C@H]3CCCN4CCC[C@@H](CN2Cc2ccccc2)[C@@H]34)CC1	Pf Dd2 inh 4µM
O=C(NC1CCN(c2cc(-c3cccs3)[nH]n2)C1)c1cccc2[nH]ccc12 (stereo not given)	none
COCCNC(=O)C(=O)NCC(c1cccnc1)N1CCN(c2ccccc2F)CC1 (stereo not given)	none
COCCNC(=O)Cn1cccc1-c1nc(-c2ccc(OC)c(F)c2)no1	none
CCNC(=O)c1ccc(-c2cc(NC3CCCC3)nc3[nH]ccc23)nc1	Pf Dd2 inh 10µM
CCc1cn[nH]c1C1CCCN(C(=O)c2ccc(Cn3nnnc3C)cc2)C1 (stereo not given)	none
CCOc1ccc(-c2nnc(Nc3ccc(S(N)(=O)=O)cc3)c3ccccc23)cc1	none
Clc1ccc(-c2nc(C3CC3)nc3c2CCN(Cc2ccccc2)CC3)cc1	none
COc1ccc(CNC(=O)Cn2c(-c3ccc(F)cc3)nc(C)c(CCO)c2=O)cc1	none
CC1(COCC2CC2)COc2ccc(C(=O)Nc3ccccc3)cc2N1 (stereo not given)	none
O=C(CC1CCCN(c2cnn(CC3CC3)c(=O)c2)C1)NCc1cccs1 (stereo not given)	none
CN1C(=O)COC[C@@H]1[C@H](O)c1ccc(NC(=O)c2cnccn2)cc1	none
COc1ccc(CN2Cc3cc(NC(=O)c4ccccc4F)ccc3OC(C)C2=O)c(OC)c1 (stereo not given)	Pf Dd2 inh 3.2µM
COc1ccc(-c2cc(N3CCN(C(=O)c4ccc(C)nc4)CC3)n[nH]2)cc1	none
CCN1C(=O)CCN(C(C)=O)CC12CCOCC2	none
CNC(=O)N1CCC(C2CCN(C(=O)CCC3CCCC3)C2)CC1 (stereo not given)	none
Cc1ccc(C)c(S(=O)(=O)c2nnn3c2nc(N2CCN(C)CC2)c2sccc23)c1	Pf Dd2 inh 8.9µM
O=C(NCc1cccc(F)c1)c1ccc2nccn2c1	none
O=C(NC[C@H]1O[C@@H](CO)[C@@H](O)[C@H]1N1CCN(c2ccccn2)CC1)c1ccco1	none
COc1ccc(-c2cc(N3CCCN(C(=O)c4ccc(C)nc4)CC3)n[nH]2)cc1	none
O=C(Cc1c[nH]c2ncc(-c3ccccc3)cc12)Nc1cccnc1	none
COc1ccc(C(=O)N2CCC(C(=O)Nc3ccc(OC)cc3OC)CC2)cc1	none
CC(C)(C)c1nc(C(=O)NCc2ccc(F)cc2)n2ccccc12	none
CCN1CCN(CCCNC(=O)CN2CC3CC(C2)[C@H]2CCCC(=O)N2C3)CC1 (stereo not given in full)	none
COc1ccc(O[C@H]2COCCN(C(=O)c3ccc(OC)cc3)C2)cc1	none
CC(C)=CCC1(CO)CCCN(Cc2cc(=O)n3cc(C)sc3n2)C1 (stereo not given)	none
COCc1cc(C[C@@H]2CC[C@H](O)[C@@H](CN(C(=O)Nc3ccccc3OC)C(=O)Nc3ccccc3OC)O2)no1	none
COCCc1nc(CNC(=O)C2CCCN(C(=O)N(C)C)C2)no1 (stereo not given)	none
CN(CC1CCOC1)C(=O)Nc1ccc(C(F)(F)F)cc1 (stereo not given)	none
CC(C)c1ccc(CC(=O)N2CCCc3ncc(C(=O)Nc4ccccc4)cc32)cc1	none
Cc1noc(C)c1[S+](=O)([O-])N1CCC(c2nn(-c3ccc(F)cc3)c(=O)[nH]2)CC1	none
CNc1nc2c(s1)C(c1ccc(Cl)cc1)CC(=O)N2 (stereo not given)	none
CC1(c2ccccc2)N(Cc2ccccc2C#N)C(=O)OC12CCN(c1ccncc1)CC2 (stereo not given)	Pf Dd2 inh 11µM
CCOc1ccc(C(=O)N2CCC[C@H]2c2nc(-c3ccc(OC)c(OC)c3)no2)cc1	none
COc1ccc(-c2nc(C(C)C)nc3c2CCN(C(=O)N(C)C)CC3)cc1	none
CCCCNC(=O)CCc1c(C)nc2c(c(C)nn2-c2ccccc2)c1C	none
COCCCN1C(=O)CC[C@H]2CN(C(=O)c3cn(C)c(=O)[nH]c3=O)CC[C@H]21	none
Cc1ccc(C)c(S(=O)(=O)c2nnn3c2nc(Nc2ccc(F)c(Cl)c2)c2sccc23)c1	Pf Dd2 inh 13µM
C#CCOc1ccc(-c2nnc(Nc3ccc(NC(C)=O)cc3)c3ccccc23)cc1	none
COc1ccc(C(C)=O)cc1CSc1nc(Nc2ccc(F)c(F)c2)c2ccccc2n1	Pf Dd2 inh 11µM
Cc1ccc(NC(=O)C2CCCN(S(=O)(=O)c3cccc4nsnc34)C2)cc1C (stereo not given)	none
CC(C)(C)c1coc([C@@H]2COCCN2Cc2ccccc2F)n1	none
O=C(NCC1(COc2cccnc2)C[C@@H](O)[C@@H](O)C1)C1CC1 (stereo not given in full)	Pf Dd2 inh 7.9µM
CCc1ccccc1S(=O)(=O)N1C[C@@H](F)C[C@H]1C(=O)N1CCc2ccccc2C1	none
Cc1ccc(C(=O)N2CCc3nc(C(C)C)nc(-c4ccc(O)cc4)c3C2)cc1	none
O=S(=O)(Cc1ccccc1)NC[C@H]1Cn2c(-c3ccc(F)cc3)cnc2CO1	none
CC(C)N1CCN(C(=O)CCC[C@@H]2[C@H]3CCCN4CCC[C@@H](CN2C(=O)c2ccccc2)[C@@H]34)CC1	none

Bioassay records: PubChem, National Center for Advancing Translational Sciences (NCATS)
